# High-throughput results from PubChem.
# The list is not random: actives were taken first. Their share in the collection is about 1.1%.
# MOR-DOR ag: OPRM1-OPRD1 heterodimerization agonism; activation, % at 9.3 µM; P35372+P41143; 340,000 tested, 0.3% active; cells, luminescence;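 also: 0% = vehicle-treated cells and 100% = reference agonist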
# OPRM1-OPRD1 inv: inverse agonists of human mu-delta opioid receptor heterodimerization; 340,000 tested, 0.21% active; inhibition, % at 9.3 µM; P35372+P41143; cell-based MOR-DOR heterodimer luminescence, inverse agonism; in the data active = inhibition above about 22%, passing the limit was not always enough;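 also: 0% = cells with DMSO and 100% = wells without cells with DMSO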
# HTR5A inv ag: counter-screen for OPRM1-OPRD1 inverse agonists: human HTR5A inverse agonism; HTR5A cell line, luminescence; inhibition, % at 9.3 µM; 340,000 tested, 0.083% active; in the data active = inhibition mostly above about 23%, no sharp cut-off; inactive = mostly below about 18%;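 also: 0% = cells with DMSO and 100% = no-cell wells with DMSO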
# HTR5A ag: counter-screen for OPRM1-OPRD1 agonists: human HTR5A agonism; 340,000 tested, 0.61% active; P47898; AID 504692; HTR5A agonist assay, luminescence, cell-based; activation, % at 9.3 µM; in the data active = activation mostly above about 9.5%, no sharp cut-off; inactive = mostly below about 7.6%;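 also: 0% = cells with vehicle only and 100% = reference agonist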
# MOR-DOR ag conf: OPRM1-OPRD1 heterodimer agonism, confirmation; shares compounds with MOR-DOR ag; cells, MOR-DOR heterodimerization, luminescence complementation; activation, % at 9.3 µM; 830 tested, 45% active; AID 504904;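 also: 0% = vehicle-treated cells and 100% = reference agonist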
# HTR5A ag ctr2: activates human HTR5A in OPRM1-OPRD1 agonist counter-screen | AID 504905 | activation, % at 9.3 µM | HTR5A agonist counterscreen, cell luminescence | 830 tested, 8% active | shares compounds with MOR-DOR ag; in the data active = activation above about 17%;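 also: 0% = vehicle-treated cells and 100% = reference agonist response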
# MOR-DOR inv conf: confirmation of human OPRM1-OPRD1 heterodimerization inverse agonists; shares compounds with OPRM1-OPRD1 inv; cells expressing OPRM1/OPRD1 heterodimer, luminescence; inhibition, % at 9.3 µM; 580 tested, 20% active; in the data active = inhibition above about 32%;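 also: 0% = cells with DMSO and 100% = wells lacking cells with DMSO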
# HTR5A inv count: counter-screen for OPRM1-OPRD1 inverse agonists: human HTR5A inverse agonism; 580 tested, under 10 active; inhibition, % at 9.3 µM; HTR5A-expressing cells, luminescence; shares compounds with OPRM1-OPRD1 inv; AID 504914; call rule not given here;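 also: 0% = cells with DMSO and 100% = no-cell wells with DMSO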
# An asterisk follows results filed as active; i = inactive; . = no result given. Rule as the data show it, unless noted: active = activation above about 18%; inactive = the rest.
SMILES,MOR-DOR ag,OPRM1-OPRD1 inv,HTR5A inv ag,HTR5A ag,MOR-DOR ag conf,HTR5A ag ctr2,others
COc1c(O)cc2c(c1OC)-c1ccc(SC)c(=O)cc1C(NC(C)=O)CC2 (stereo unspecified),-4,19,-10,3,.,.,
CCOC(=O)C1(c2ccccc2)CCN(CC(=O)Nc2cccc3ccccc23)CC1,24*,-165,-17,1,11,1,
CCC(=O)OC1(Cc2ccc(CC)cc2)CC(C)N(C)CC1C (stereo unspecified),20*,-106,-44,1,2,1,
O=C1/C(=C/c2ccccc2)C[C@@]2(O)[C@H]3Cc4ccc(O)c5c4[C@@]2(CCN3CC2CC2)C1O5 (stereo partly specified),-3,13,3,-1,.,.,
CC1=C(O)C(=O)C=C2C1=CC=C1C2(C)CCC2(C)C3CC(C)(C(=O)O)CCC3(C)CCC12C (stereo unspecified),3,-17,6,-2,.,.,
O=c1c2ccccc2nc(/C=C/c2ccccc2)n1-c1ccccc1O,58*,-262,2,-1,.,.,
CCCCNC(=S)N1CCn2cccc2C1c1cccnc1 (stereo unspecified),-2,10,6,-2,.,.,
CC1(C)CC(n2[nH]c(=O)c3c2NC(=O)CSC3c2ccccc2)CCO1 (stereo unspecified),-7,31*,11,2,.,.,MOR-DOR inv conf=-2;HTR5A inv count=-16
COc1ccc2c(c1O)[C@]13CCN(C)[C@H](C2)[C@@H]1CCC(=O)C3,96*,i,-16,5,23*,-1,
S=P(NCCSCc1ccccc1)(N1CC1)N1CC1,-1,5,2,-1,.,.,
CC(=O)O/C(=C1\CC2C3CC=C4CC(OC(C)=O)CCC4(C)C3CCC2(C)C1=O)C(F)(F)F (stereo unspecified),3,-14,-16,4,.,.,
CCOC(=O)CC(SP1(=S)OCC2(CC=CCC2)CO1)C(=O)OCC (stereo unspecified),0,2,0,0,.,.,
COC(=O)C1=C(C(=O)OC)C2OC1c1cc3ccccc3cc12,-6,26,-9,2,.,.,
Cn1ncnc2c(=O)n(C)c(=O)nc1-2,31*,-143,-3,20*,.,.,
CCCCN=C[C@]12CCC(O)CC1(O)CCC1[C@@H]2CC[C@]2(C)[C@H](C3C=CC(=O)O3)CCC12O (stereo partly specified),71*,-396,-123,31*,36*,27*,
CC1=C(N2CC2)C(=O)C(CO)=C(N2CC2)C1=O,-10,42*,30,-8,.,.,MOR-DOR inv conf=-4;HTR5A inv count=0
S=P(NCCNP(=S)(N1CC1)N1CC1)(N1CC1)N1CC1,-2,12,-14,4,.,.,
CC(C)(C)OC(=O)c1c(N)n(Cc2ccco2)c2nc3ccccc3nc12,-7,40*,20,1,.,.,MOR-DOR inv conf=96*;HTR5A inv count=17
CCCCn1c(NS(=O)(=O)c2ccccc2)c(C(=O)OCC)c2nc3ccccc3nc21,-6,32*,13,0,.,.,MOR-DOR inv conf=-16;HTR5A inv count=-14
O=C(CN1CCCCC1)c1ccc(OC(F)F)cc1,-2,13,-17,7,.,.,
COc1ccc(CCn2c(O)c(C=NCCN3CCCCC3)c(=O)[nH]c2=O)cc1OC,79*,-398,-3,2,1,-1,
O=C(CCCc1ccccc1)NCCc1cnc[nH]1,-2,10,-20,5,.,.,
N#Cc1c(/N=C/c2ccc(O)cc2O)sc2c1C1CCN2CC1,-10,51*,7,-2,.,.,MOR-DOR inv conf=-4;HTR5A inv count=10
CCOC(=O)C1(c2ccccc2)CCN(CC(=O)c2ccc(NC(C)=O)cc2)CC1,-2,8,6,-2,.,.,
CC(=O)O[C@H]1CC[C@@]2(C)C(=CC(=O)C3C2CC[C@@]2(C)C3C[C@H](OC(C)=O)[C@@H]2OC(C)=O)C1 (stereo partly specified),-1,7,-35,9.0*,.,.,
SMILES,MOR-DOR ag,OPRM1-OPRD1 inv,HTR5A inv ag,HTR5A ag,MOR-DOR ag conf,HTR5A ag ctr2,others
CC1CCN(CC(=O)c2ccccc2Cl)CC1,-8,40*,-5,2,.,.,MOR-DOR inv conf=25;HTR5A inv count=1
CC12CCC3C(CCC4(O)CC(O)CCC34C=NO)C1(O)CCC2C1=COC(=O)C1 (stereo unspecified),77*,-337,-118,31*,0,-1,
CCC(=O)OC1(c2ccccc2)C(C)CN(C)CC1C (stereo unspecified),2,-9,-3,-3,.,.,
COC1=CC2C3Cc4ccc(OC)c(O)c4C2(CCN3C)CC1=O (stereo unspecified),-1,3,-20,8,.,.,
CC(C)C12CN3CCN(CC(C3)/C1=N\O)C2,-2,13,-12,12*,.,.,
CN(C)C1(CNC(=O)c2ccc(Cl)c(S(=O)(=O)NCc3ccco3)c2)CCCCC1,71*,-395,17,-2,80*,1,
COC(COC(N)=O)C1=C(N2CC2)C(=O)C(C)=C(N2CC2)C1=O (stereo unspecified),3,-13,-3,1,.,.,
CC(Cc1ccccc1)NC(=O)Cc1ccc(N(C)C)cc1 (stereo unspecified),-1,6,27,1,.,.,
O=C1CC23c4ccccc4N4C(=O)CC5OCC=C6CN1C2CC6C5C43 (stereo unspecified),-3,12,15,-4,.,.,
CN(C(=O)Cc1ccc(Cl)c(Cl)c1)C(CN1CCCC1)c1cccc(OCC(=O)O)c1 (stereo unspecified),57*,-308,-4,1,37*,-1,
Cc1ccc(OP2(=O)Nc3cc(C)c(C)cc3S2)cc1 (stereo unspecified),2,-8,-6,1,.,.,
CCOC(=O)C1(CCc2ccccc2)CCN(Cc2ccc3c(c2)OCCO3)CC1,25*,-121,-13,6,1,4,
COc1cc2c3cc1Oc1c(OC)c(OC)cc4c1[C@H](Cc1ccc(cc1)Oc1cc(ccc1O)C[C@H]3N(C)CC2)N(C)CC4,-1,6,1,1,.,.,
CC(=O)N1Cc2cnnn2-c2ccccc2C1C#N (stereo unspecified),-1,3,5,-2,.,.,
COc1cc(C2(C#N)CCN(C)CC2)cc(OC)c1OC,-1,7,8,-2,.,.,
COc1ccc2c3c1OC1[C@H](O)CCC4[C@@H](C2)N(C)CC[C@]314 (stereo partly specified),46*,-185,-9,4,2,4,
C[C@H]1CCC/C=C/[C@@H]2C[C@H](O)C[C@H]2[C@@H](O)/C=C/C(=O)O1,-10,42*,5,-1,.,.,MOR-DOR inv conf=-455;HTR5A inv count=-24
